In all, about 310,000 compounds went through this assay and about 14,000 (4.5%) showed an effect of 50% or more. Effects have a minus sign here. Many of the other results were omitted from the sample, so strong results are more common in it than they were.
Molecular target: human ether-à-go-go-related gene (hERG) potassium channel (human, UniProt Q12809)
Assay: primary screen, population patch clamp on CHO cells stably expressing hERG; higher = less effect of the substance
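Note: peak tail current of the secondary pulse compared with the same well before compound.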

Chain of human ether-à-go-go-related gene (hERG) potassium channel (Q12809 whole entry, looked up): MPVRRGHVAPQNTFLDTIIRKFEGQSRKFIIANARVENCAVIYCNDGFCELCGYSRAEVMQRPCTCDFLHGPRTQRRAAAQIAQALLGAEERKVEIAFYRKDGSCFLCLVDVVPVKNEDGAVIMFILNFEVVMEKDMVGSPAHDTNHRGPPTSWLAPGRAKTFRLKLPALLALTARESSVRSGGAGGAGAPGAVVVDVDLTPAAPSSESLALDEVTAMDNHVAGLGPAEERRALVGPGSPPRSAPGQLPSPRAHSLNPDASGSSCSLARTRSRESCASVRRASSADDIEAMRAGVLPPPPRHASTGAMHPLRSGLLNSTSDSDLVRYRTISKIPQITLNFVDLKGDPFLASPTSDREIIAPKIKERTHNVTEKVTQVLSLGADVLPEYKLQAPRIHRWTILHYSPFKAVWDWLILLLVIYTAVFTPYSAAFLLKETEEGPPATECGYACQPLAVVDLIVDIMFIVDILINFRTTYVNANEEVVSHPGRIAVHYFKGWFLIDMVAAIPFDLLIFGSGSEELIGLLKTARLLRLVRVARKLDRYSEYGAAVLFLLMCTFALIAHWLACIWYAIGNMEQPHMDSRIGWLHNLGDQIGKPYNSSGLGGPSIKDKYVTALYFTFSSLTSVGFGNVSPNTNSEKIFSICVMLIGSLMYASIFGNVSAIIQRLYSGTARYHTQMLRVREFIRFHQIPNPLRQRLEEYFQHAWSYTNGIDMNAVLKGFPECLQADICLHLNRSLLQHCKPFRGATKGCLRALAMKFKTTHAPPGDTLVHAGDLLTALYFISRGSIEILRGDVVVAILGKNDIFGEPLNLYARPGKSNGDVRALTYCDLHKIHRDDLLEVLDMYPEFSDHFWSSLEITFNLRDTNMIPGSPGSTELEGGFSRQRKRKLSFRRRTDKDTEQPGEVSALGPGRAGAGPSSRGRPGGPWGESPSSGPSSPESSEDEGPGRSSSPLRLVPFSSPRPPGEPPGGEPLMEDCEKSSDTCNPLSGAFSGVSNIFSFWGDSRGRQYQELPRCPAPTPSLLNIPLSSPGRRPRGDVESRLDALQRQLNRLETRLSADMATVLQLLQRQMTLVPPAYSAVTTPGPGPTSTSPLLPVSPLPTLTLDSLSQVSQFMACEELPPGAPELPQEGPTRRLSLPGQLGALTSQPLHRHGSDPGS

Structure (SMILES)	hERG current change (%, negative = inhibition) at 10uM [%]
CCOC(=O)c1[nH]c2ccc(OC)cc2c1NC(=O)c1nonc1C	6.27
COC(=O)C1=C(c2ccc(OC(F)(F)F)cc2)C[C@@H]2CC[C@H]1N2C(=O)NCCNC(C)=O	2.65
CC(COc1ccccc1Cc1ccccc1)N1CCCCC1.O=P(O)(O)O (stereo not shown)	-70.1
COc1cccc2cc(C(C)=O)oc12	15.5
COCCN(C(=O)c1cccc(N2C(=O)CCC2=O)c1)c1nc(-c2ccc([N+](=O)[O-])cc2)cs1	-50.2
CNC(=O)CSCCn1c(SCC(=O)NC)nc2ccccc2c1=O	13.1
CC(c1ccccc1)N1C(=O)/C(=C/c2ccncc2)SC1=S (stereo not shown)	3.24
Cc1ccc(S(=O)(=O)N2CCN(C(=O)CCC(=O)NCc3cccc(C(F)(F)F)c3)CC2)cc1	-54.2
O=C(NCCCN1CCN(c2cccc(Cl)c2)CC1)c1ccc(N2CCCC2=O)cc1	-26.4
CCOc1ccc(-c2c(C)n([O-])c3c([n+]2=O)CCCC3)cc1	-1.2
COc1ccccc1-c1nnc2sc(COc3ccc(Cl)cc3)nn12	-37.8
O=C(CNC(=S)N(Cc1ccccc1F)C1CCCCC1)NC1CC1	-4.74
O=C(NCc1ccco1)/C(=C/c1ccccc1)NC(=O)c1ccco1	4.72
COc1cccc(Nc2nc(N)c([N+](=O)[O-])c(N3CCOCC3)n2)c1	-14.2
O=C(Nc1cccc2oc(=O)ccc12)c1ccc([N+](=O)[O-])cc1[N+](=O)[O-]	-59.9
O=C(CCCc1ccccc1)NCCS(=O)(=O)N1CCN(c2ccccc2F)CC1	-18.5
COC(=O)c1cc(CSC(=N)N)ccc1OCCC(C)C.Cl	-3.46
COc1cc(/C=C/C(=O)OCC(=O)NCc2ccco2)ccc1O	3.65
O=C(Nc1ccccc1C(=O)NCCCN1CCOCC1)c1ccc(Cl)cc1	-15.5
Nc1ccc(C(=O)OCC(=O)NC2CCS(=O)(=O)C2)cc1[N+](=O)[O-] (stereo not shown)	-3.78
COC(=O)c1ccc(-n2nnnc2SC)cc1	3.46
CN(C)c1ccc(/C=C/c2nc3ccccc3s2)cc1	17.7

Structure (SMILES)	hERG current change (%, negative = inhibition) at 10uM [%]
O=C(Nc1ccc2snnc2c1)N1CCN(c2ccccc2)CC1	-57.2
COc1ccc(NC2=C(NC(C)=O)C(=O)c3ccccc3C2=O)cc1	13.5
Cc1ccc(-n2nc3c(c2NC(=O)c2ccc(OC(C)C)cc2)CS(=O)C3)cc1 (stereo not shown)	-12.8
CCNC(=S)Nc1ccc(Cc2ccncc2)cc1	-4.01
COc1ccc(-c2nc3ccccc3c(=O)n2CCOc2ccccc2C)cc1	21
CCOc1ccc(C(=O)NCC(=O)Nc2ccncc2)cc1OCC	4.58
Cc1nc2nc(-c3ccccc3)[nH]n2c(=O)c1C	-3.77
Cc1cccc(CC(=O)Nc2c3c(nn2-c2cccc(Cl)c2)CS(=O)C3)c1 (stereo not shown)	6.32
Cc1ccc(-n2ncc3c2CCCC3NC(=O)CSc2ccccn2)cc1C (stereo not shown)	-17.2
CC(=O)c1ccc2c(c1)OCCOCCOc1ccccc1OCCOCCO2	-74.4
COc1cc(/C=N/N2CCN(c3ccc(Cl)cc3)CC2)cc(OC)c1OC(C)=O	9.63
COc1cccc(-c2ccc(NC(=O)C3CCCN(Cc4cnc(C)s4)C3)cc2)c1 (stereo not shown)	2.11
CCC(C)n1c(=N)c(C#N)cc2c(=O)n3cc(C)ccc3nc21 (stereo not shown)	-70.9
Cc1cc(/C=C(/C#N)c2nc3ccccc3[nH]2)c(C)n1-c1ccccc1C(=O)O	15.8
CCCCCOC(=O)c1ccccc1C(=O)O	16.1
Cc1ccc(OCCN2CCN(C)CC2)c([N+](=O)[O-])c1.O=C(O)C(=O)O	6
O=C(CSc1ncn[nH]1)NC12CC3CC(CC(C3)C1)C2	-5.91
CCN(CCCNC(=O)C1CCN(S(=O)(=O)CC)CC1)c1cccc(C)c1	-40.4
Cc1cc2nc(C3CCN(Cc4nnnn4Cc4cccs4)CC3)[nH]c2cc1C	-83
COC(=O)c1ccc(N2CCN(C)CC2)c(NC(=O)c2cccs2)c1	-8.75
CN1CCN(C(CNC(=O)C(=O)Nc2ccc3c(c2)OCCO3)c2ccc(F)cc2)CC1 (stereo not shown)	-46.2
Cn1c(=O)cc(OCC(=O)N2CCCc3ccccc32)c2ccccc21	-3.03

Structure (SMILES)	hERG current change (%, negative = inhibition) at 10uM [%]
CCc1cccc(CC)c1NC(=S)NCc1nc2ccccc2[nH]1	3.09
Cc1ccc(CNC(=O)C23CN(Cc4ccccc4)CC2C(c2ccc([N+](=O)[O-])cc2)=NO3)o1 (stereo not shown)	-49.6
Cc1ccc(NC(=O)C2CCN(S(C)(=O)=O)CC2)cc1C	3.29
CCOc1ccc(Nc2ncnc3c2cnn3C)cc1	-16.6
Cc1[nH]nc2c1C1(CCN(Cc3ccccc3)CC1)C(C#N)=C(N)O2	-42
Cc1ccc(S(=O)(=O)N(C)C)cc1NC(=O)c1ccc(OC(F)(F)F)cc1	-51.3
O=C1CN(C(=O)c2cc3ccccc3oc2=O)C(c2ccc(F)cc2)c2cc(F)ccc2N1 (stereo not shown)	-32.1
CCCCNc1ccc(C(=O)OCCN(C)C)cc1.Cl	-11.6
COc1ccc(NC(=O)C(=O)NNC(=O)COc2ccc(Cl)cc2)c(OC)c1	10.5
COc1ccc(C2C(=O)N(C3CCCCC3)CC(=O)N2Cc2ccco2)cc1 (stereo not shown)	-53.7
COc1ccc(-n2c(Cc3ccccc3)nnc2SCC(=O)N2CCCc3ccccc32)cc1	-53.9
Cc1nn(CC(=O)Nc2cc(S(=O)(=O)N(C)C)ccc2Cl)c(C)c1[N+](=O)[O-]	-20.9
Cn1c(CCN2CCOCC2)nc2cc(NC(=O)COc3ccc(Cl)cc3)ccc21	-55.4
COc1ccccc1NC(=O)C(=O)NCc1ccncc1	-5.14
CCOc1ccc(OCCN(C)Cc2ccccc2)cc1.O=C(O)C(=O)O	-45.8
O=C(Cn1ccccc1=O)Nc1ccc(Cl)c(S(=O)(=O)N2CCCCC2)c1	-79.4
COC(=O)C1C(O)=C(C=Nc2cccc3ccccc23)C(=O)CC1(C)C (stereo not shown)	-2.34
CCOc1ccc(NC(=O)CN(C)C(=O)c2ccc(N3CCCCCC3)c([N+](=O)[O-])c2)cc1OCC	3.4
CO/N=C(\Cn1ncc(N2CCCC2)c(Cl)c1=O)c1ccc(Cl)cc1	-64
Cc1ccc(-c2ccc(CCC(=O)O)o2)cc1	14.5
Cc1ccc(C(OCC(O)CN2CCCCC2)c2ccccc2)cc1 (stereo not shown)	-86.6
CC(C)N1C(=O)S/C(=C/c2cccnc2)C1=O	8.88

Structure (SMILES)	hERG current change (%, negative = inhibition) at 10uM [%]
O=C(CN(c1ccccc1)S(=O)(=O)c1ccccc1)N1CCOCC1	4.9
CC(C)C[C@H](NC(=O)c1nc[nH]c1C(=O)NC1CCN(C(=O)OC(C)(C)C)CC1)C(=O)OC(C)(C)C	-10.8
CCN(CC(=O)NCc1ccc(Cl)cc1)C(=O)CN1C(=O)NC(CC)(c2ccccc2)C1=O (stereo not shown)	-6.03
CC(C)Cc1ccc(C(C)C(N)=Nc2ccc(O)cc2)cc1.Cl (stereo not shown)	-80.2
CCOc1cccc2sc(N(CCN(C)C)C(=O)c3ccc4c(c3)OCCO4)nc12.Cl	-53.5
Cc1noc(C)c1COc1ccc(C(=O)OCC(=O)N2CC(=O)Nc3ccccc32)cc1	4.54
O=c1oc2ccccc2c(O)c1CN1CCCCC1	13.9
CC(C)(CO)Nc1ccc([N+](=O)[O-])cc1[N+](=O)[O-]	-8.26
CC(Oc1ccccc1)C(=O)NC1C(=O)N2C1SC(C)(C)C2C(=O)[O-].[K+] (stereo not shown)	35.9
CCOC(=O)c1cc2c(=O)n3ccccc3nc2n(CCCOC)c1=NC(=O)c1cccnc1	-68
O=C(c1ccc(Oc2cc(Cl)cc(Cl)c2)o1)N1CCCCC1	-7.03
O=C(Cc1ccc(Cl)cc1)NCCN1CCN(C(=O)Cc2ccc(Cl)cc2)CC1	-53.4
O=C(NNC(=S)NC(=O)c1ccccc1[N+](=O)[O-])c1ccc(Cl)cc1Cl	-58.2
CCOc1ccccc1N1CCN(C/C=C/c2ccc(N(C)C)cc2)CC1	-60.1
COc1ccccc1N1CCN(C2CCN(S(=O)(=O)c3ccc(NC(C)=O)cc3)CC2)CC1	0.727
COc1ccc(Cl)cc1NC(=O)CN(C)C(=O)c1ccc(N2CCCCC2)c([N+](=O)[O-])c1	-18.8
CCC(C)N=Cc1c(Nc2ccccc2)nc2c(C)cccn2c1=O (stereo not shown)	17.6
CCn1cc(/C=C(\NC(=O)c2ccccc2Cl)C(=O)N2CCOCC2)c2ccccc21	-2.35
Clc1ccc(CSc2nnc(-c3ccccn3)n2Cc2ccco2)c(Cl)c1	-5.15
Cc1cc2c(NC(=O)CCCC(=O)O)cccc2nn1	13.6
COc1ccc2cc(C(=O)C3CCCN(C4CCOCC4)C3)ccc2c1 (stereo not shown)	-63.5
N#CC(C#N)=Cc1cccn1-c1ccc(C(=O)O)cc1	15.5

Reference: PMC4336329 (PLoS ONE, 2015)
